Measured values from PubChem BioAssay (NCI).
Several values for one entry are separate records, joined by “and”; a condition that tells them apart may be missing. Equal entries are not always repeated. The panel holds about 83,000 compounds, 20% with a hit somewhere; the sample as a whole holds those more often.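 Assay: single dose, 48 h. Readout: percent growth (0 = no net growth; negative = cell death). Active: <10.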 Activity calls are given as the source filed them.

Tests used:
Assay in all cases: NCI-60 one-dose screen, 48 h (100 = growth as untreated, 0 = no growth, -100 = all killed)
Conditions in all cases: 10 µM unless noted
T-47D breast = test system: T-47D breast
BT-549 breast = test system: BT-549 breast
MDA-MB-435 melanoma = test system: MDA-MB-435 melanoma
SW-620 colon = test system: SW-620 colon
MCF7 breast = test system: MCF7 breast
HCT-116 colon = test system: HCT-116 colon
HCC-2998 colon = test system: HCC-2998 colon
KM12 colon = test system: KM12 colon
MDA-MB-468 breast = test system: MDA-MB-468 breast

Measured: growth

CC1(C)CC[C@]2(C(=O)Nc3ccc(F)cc3)CC[C@]3(C)C(=CCC4[C@@]5(C)C[C@@H](O)[C@H](O)[C@@](C)(CO)C5CC[C@]43C)C2C1 (some centres not stated)
active: MCF7 breast 7.64% | MDA-MB-468 breast 7.26%
inactive: T-47D breast 15.5% | BT-549 breast 33.2% | MDA-MB-435 melanoma 39.9% | SW-620 colon 59.4% | HCT-116 colon 17.2% | HCC-2998 colon 36% | KM12 colon 30.1%

COc1ccc(C(=O)/C=C/c2ccc(OCc3ccccc3)c(OC)c2)cc1OC
inactive: T-47D breast 30.4% | BT-549 breast 12.6% | MDA-MB-435 melanoma 30.9% | SW-620 colon 10.4% | MCF7 breast 10.5% | HCT-116 colon 12.3% | HCC-2998 colon 15.2% | KM12 colon 16% | MDA-MB-468 breast 23.8% and 11.1%

CC1(C)CC[C@]2(C(=O)O)CC[C@]3(C)C(=CCC4[C@@]5(C)C[C@@H](O)[C@@H]6OC(c7ccccc7F)OC[C@@]6(C)C5CC[C@]43C)C2C1 (some centres not stated)
active: BT-549 breast -15.9% | MCF7 breast 4.83% | HCT-116 colon -0.989% | KM12 colon 7.3% | MDA-MB-468 breast 5.82%
inactive: T-47D breast 21.3% | MDA-MB-435 melanoma 17.4% | SW-620 colon 14.6% | HCC-2998 colon 11.1%

CC(=O)Nc1ccc(-n2cnc3cc(-c4ccc(O)cc4)ccc32)cc1C(F)(F)F
active: MDA-MB-435 melanoma 3.5% | KM12 colon 3.46% | MDA-MB-468 breast 8.18%
inactive: T-47D breast 20.5% | BT-549 breast 32.5% | SW-620 colon 22.3% | MCF7 breast 18.4% | HCT-116 colon 31% | HCC-2998 colon 33.9%

C/C(=N\N=C1/C(=O)Nc2ccccc21)c1ccc2c(c1)Nc1ccccc1S2
inactive: T-47D breast 26.8% | BT-549 breast 43.9% | SW-620 colon 63.5% | MCF7 breast 22.2% | HCT-116 colon 16.2% | HCC-2998 colon 75.7% | KM12 colon 66.4% | MDA-MB-468 breast 34.6%
active: MDA-MB-435 melanoma -52.5%

O=C(CCN1C(=O)/C(=C/c2ccc(F)cc2)SC1=S)N1CCOCC1
inactive: T-47D breast 24.4% | BT-549 breast 62.6% | MDA-MB-435 melanoma 73.5% | SW-620 colon 61.9% | MCF7 breast 48.1% | HCT-116 colon 55.5% | HCC-2998 colon 113% | KM12 colon 76%
active: MDA-MB-468 breast -11.2%

COc1ccc(NC(=O)[C@H](CO)NC(=O)OC(C)(C)C)cc1C(=O)Nc1cccc(C2CC(=O)c3c(cc(OC)c(OC)c3OC)O2)c1 (some centres not stated)
inactive: T-47D breast 25.8% | BT-549 breast 12.7% | MDA-MB-435 melanoma 41.1% | SW-620 colon 73.9% | MCF7 breast 30% | HCT-116 colon 32.3% | HCC-2998 colon 83% | KM12 colon 43.8% | MDA-MB-468 breast 36.2%

Cc1ccc(C2=NN(c3nc(-c4cc5ccccc5oc4=O)cs3)C(c3ccc(C)cc3)C2)cc1 (configuration not stated)
inactive: T-47D breast 91.8% | BT-549 breast 120% | MDA-MB-435 melanoma 107% | SW-620 colon 105% | MCF7 breast 63.4% | HCT-116 colon 110% | HCC-2998 colon 118% | KM12 colon 106% | MDA-MB-468 breast 78.2%

CC(C)(C)OC(=O)/C=C/c1cccc2c1C(=O)NC(C)(c1cc3cc(Cl)ccc3oc1=O)N2 (configuration not stated)
inactive: BT-549 breast 15.2% | MDA-MB-435 melanoma 62.2% | SW-620 colon 55.7% | MCF7 breast 17.5% | HCT-116 colon 31.5% | HCC-2998 colon 52.9% | KM12 colon 19.9% | MDA-MB-468 breast 11.6%
active: T-47D breast -3.39%

COc1cc2oc(-c3cccc(C(=O)Nc4ccc(Cl)cc4)c3)cc(=O)c2c(OCCNC(=O)[C@H](CO)NC(=O)OC(C)(C)C)c1OC
inactive: T-47D breast 29% | SW-620 colon 33.7% | KM12 colon 17.3%
active: BT-549 breast -52.3% | MDA-MB-435 melanoma 3.55% | MCF7 breast 6.34% | HCT-116 colon 7.19% | HCC-2998 colon -7.27% | MDA-MB-468 breast -4.81%

COc1cc(C2CC(c3cc(OC)c(OC)c(OC)c3)=NN2C(C)=O)ccc1OCc1ccc(F)cc1 (configuration not stated)
inactive: T-47D breast 24.8% | BT-549 breast 44.9% | MDA-MB-435 melanoma 62.5% | SW-620 colon 58.5% | MCF7 breast 34.7% | HCT-116 colon 31.5% | HCC-2998 colon 86% | KM12 colon 57.1% | MDA-MB-468 breast 47.1%

CC12CC[C@@H]3[C@]4(C)COC(c5c(F)cccc5F)O[C@@H]4CC[C@@]3(C)[C@@H]1CC(C1=CCOC1=O)O2 (some centres not stated)
inactive: T-47D breast 55% | BT-549 breast 48.3% | MDA-MB-435 melanoma 86.1% | SW-620 colon 100% | MCF7 breast 58.4% | HCT-116 colon 49.1% | HCC-2998 colon 76.7% | KM12 colon 72.6% | MDA-MB-468 breast 52.1%

Cc1ccc([C@H]2C(C(=O)c3ccc(Cl)cc3)C3(N[C@@H]2c2ccccc2)C(=O)Nc2ccc(Cl)cc23)cc1 (some centres not stated)
inactive: T-47D breast 31.6% | BT-549 breast 80.9% | MDA-MB-435 melanoma 64.3% | SW-620 colon 64.1% | MCF7 breast 16.7% | HCT-116 colon 23.7% | HCC-2998 colon 18.8% | KM12 colon 34.8% | MDA-MB-468 breast 47.9%

Cc1ccc(NC(=O)[C@]23CCC(C)(C)CC2C2=CCC4[C@@]5(C)C[C@@H](O)[C@H](O)[C@@](C)(CO)C5CC[C@@]4(C)[C@]2(C)CC3)cc1 (some centres not stated)
active: BT-549 breast 0.29% | MCF7 breast 4.26% | HCT-116 colon 6.55% | HCC-2998 colon -6.83% | KM12 colon -22.3% | MDA-MB-468 breast 0.813%
inactive: T-47D breast 10.4% | MDA-MB-435 melanoma 26.2% | SW-620 colon 40.1%

CCCCSc1nc(NCCc2c[nH]c3ccccc23)c(C#N)c(-c2ccccc2)n1
inactive: BT-549 breast 70.2% | MDA-MB-435 melanoma 49.2% | HCC-2998 colon 16.3%
active: T-47D breast -0.0859% | SW-620 colon 4.59% | MCF7 breast 3.23% | HCT-116 colon 4.22% | KM12 colon 7.79% | MDA-MB-468 breast 3.04%

CC(C)Sc1nc(NCCc2c[nH]c3ccccc23)c(C#N)c(-c2ccc(F)cc2)n1
inactive: T-47D breast 20.8% | BT-549 breast 65% | MDA-MB-435 melanoma 58.7% | HCC-2998 colon 21.5% | KM12 colon 15.7%
active: SW-620 colon 6.5% | MCF7 breast 4.29% | HCT-116 colon 3.83% | MDA-MB-468 breast 2.22%

CC1(c2cc3cc(Br)ccc3oc2=O)NC(=O)c2c(/C=C/C(=O)OC3CC4CCC3(C)C4(C)C)cccc2N1 (configuration not stated)
inactive: T-47D breast 46.2% | BT-549 breast 83.9% | MDA-MB-435 melanoma 99.2% | SW-620 colon 89.1% | MCF7 breast 50.6% | HCT-116 colon 53.8% | HCC-2998 colon 95.9% | KM12 colon 72.8% | MDA-MB-468 breast 13.4%

CN(C)CCCNC(=O)c1cc(NC(=O)c2cc(NC(=O)c3ccc(C#Cc4ccccc4)cc3)cn2C)cn1C
active: T-47D breast -14.9% | BT-549 breast -15% | MDA-MB-435 melanoma -63.3% | SW-620 colon -12.9% | MCF7 breast -93.3% | HCT-116 colon -92.4% | HCC-2998 colon -90.7% | KM12 colon -64% | MDA-MB-468 breast -93.8%

COc1ccc(NC(=O)Nc2ccc(OCc3ccc(F)cc3)cc2)cc1
inactive: T-47D breast 84.7% | BT-549 breast 84.9% | MDA-MB-435 melanoma 83% | SW-620 colon 73.6% | MCF7 breast 57.6% | HCT-116 colon 58.1% | HCC-2998 colon 90.8% | KM12 colon 93.3% | MDA-MB-468 breast 77.5%

CCN(CC)CCOc1ccc(Nc2ncc3cc(-c4ccc(O)c(C#N)c4)c(=O)n(C)c3n2)cc1
inactive: T-47D breast 36.5% | BT-549 breast 112% | MDA-MB-435 melanoma 29.9% | SW-620 colon 110% | MCF7 breast 16.8% | HCT-116 colon 32.9% | HCC-2998 colon 111% | KM12 colon 72.4% | MDA-MB-468 breast 63.5%

COc1cc(/C=C2\C(=N)N=C(SCc3nc4ccccc4[nH]3)NC2=O)ccc1O
inactive: T-47D breast 99.8% | BT-549 breast 107% | MDA-MB-435 melanoma 99.7% | SW-620 colon 95.6% | MCF7 breast 93.7% | HCT-116 colon 99.8% | HCC-2998 colon 105% | KM12 colon 106% | MDA-MB-468 breast 106%

COc1ccc(CCC2c3c(cc4c(c3OC)OCO4)CCN2C)cc1 (configuration not stated)
active: T-47D breast -43.1% | BT-549 breast -69.9% | MDA-MB-435 melanoma -66.2% | SW-620 colon -78.1% | MCF7 breast -82.3% | HCT-116 colon -58.3% | HCC-2998 colon -78.8% | KM12 colon -37.3% | MDA-MB-468 breast -81.5%

Cc1nc(Nc2ccccn2)sc1C(=O)CC(SCC(=O)Nc1ccc(Cl)cc1)c1ccccc1F (configuration not stated)
inactive: BT-549 breast 24.2% | MCF7 breast 13.2% | HCC-2998 colon 17.2%
active: T-47D breast -7.28% | MDA-MB-435 melanoma -60% | SW-620 colon 2.15% | HCT-116 colon 4.66% | KM12 colon -19.1% | MDA-MB-468 breast -22.1%

Cc1cc2c(cc1Cl)C(=O)/C(=C/c1ccc(F)cc1)O2
inactive: T-47D breast 69.1% | BT-549 breast 85% | MDA-MB-435 melanoma 106% | SW-620 colon 111% | MCF7 breast 37.9% | HCT-116 colon 73.5% | HCC-2998 colon 117% | KM12 colon 92.7% | MDA-MB-468 breast 91.1%

Cc1cc2c(cc1Cl)C(=O)/C(=C/c1ccccc1)O2
active: T-47D breast -22.8% | BT-549 breast -3.52% | MDA-MB-468 breast 0.644%
inactive: MDA-MB-435 melanoma 19.7% | SW-620 colon 33.9% | MCF7 breast 17.5% | HCT-116 colon 18.1% | HCC-2998 colon 63.6% | KM12 colon 17.8%

COc1ccc(-c2nc(SCC(C)C)nc(NCCc3c[nH]c4ccccc34)c2C#N)cc1
inactive: T-47D breast 22.6% | BT-549 breast 80.8% | MDA-MB-435 melanoma 80.7% | SW-620 colon 72.7% | MCF7 breast 22.8% | HCT-116 colon 25.1% | HCC-2998 colon 62.6% | KM12 colon 52.8% | MDA-MB-468 breast 58.4%

O=C(Nc1ccccc1)N1CCN(c2cc(-c3cn(-c4ccccc4)nc3-c3cccc(O)c3)ccn2)CC1
inactive: T-47D breast 13.1% | BT-549 breast 67.3% | MDA-MB-435 melanoma 13.7% | SW-620 colon 87.5% | MCF7 breast 63.3% | HCT-116 colon 65.7% | HCC-2998 colon 81.8% | KM12 colon 39.5% | MDA-MB-468 breast 58.7%

Brc1ccc(-c2n(Cc3ccc4ccccc4c3)c(-c3ccccc3)c(-c3ccccc3)[n+]2Cc2ccc3ccccc3c2)cc1
active: T-47D breast -76.7% | BT-549 breast -96.7% | MDA-MB-435 melanoma -91% | SW-620 colon -86% | MCF7 breast -69.8% | HCT-116 colon -97.9% | HCC-2998 colon -88.9% | KM12 colon -93.4% | MDA-MB-468 breast -71.2%
